Source: PubChem BioAssay AID589 (National Center for Advancing Translational Sciences (NCATS), 2007)
About 6,200 (11%) of roughly 59,000 compounds were called active. Another 9% or so got no clear call; they are omitted. Cut-off read from the data, not from the text of the source: active = max dye-equivalent concentration above about 10 nM; inconclusive = mostly about 1.1 nM to 9.6 nM; inactive = weaker than that. Only a selection was taken, and actives are over-represented in it overall.

experiment: qHTS Assay for Spectroscopic Profiling in 4-MU Spectral Region; details: compound autofluorescence, 340/450 nm, 4-MU equivalents; hits give high values
How it was run: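 Compounds in 100 mM Tris, pH 8.0, incubated 15 min at room temperature, then fluorescence read at 340 nm excitation/450 nm emission. Signal converted to 4-MU dye-equivalent concentration using an on-plate six-point 4-MU standard curve.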

Row | SMILES | max dye-equivalent concentration
1 | CC(C)(CSc1nncn1/N=C/c1ccco1)NS(=O)(=O)c1ccc(Cl)cc1 | inactive
2 | COc1cc(OC)cc(C(=O)NCCSCc2ccco2)c1 | inactive
3 | CS(=O)(=O)N(CC(=O)N1CCN(c2cccc(Cl)c2)CC1)c1ccccc1 | inactive
4 | COc1ccccc1NC(=O)CSc1nc2sc(C)c(C)c2c(=O)n1Cc1ccco1 | inactive
5 | COc1ccc(-c2ccc(-c3noc(-c4ccncc4)n3)c(OC)n2)cc1 | 17 nM (active)
6 | COc1cccc(-c2cc3nc4c(c(N5CCC6(CC5)OCCO6)n3n2)CCCC4)c1 | 100 nM (active)
7 | CC1CCc2c(sc(NC(=O)c3ccc(Cn4cc(Br)cn4)o3)c2C(N)=O)C1 (stereo not given) | 100 nM (active)
8 | CCOc1cc(CN2CCN(C(=O)CC(C)C)CC2)ccc1OC | inactive
9 | CCC1=C/C(=C\c2ccc3c(c2)OCO3)C(=O)S1 | inactive
10 | NC(=S)c1ccc(C(N)=S)o1 | inactive
11 | Cc1ccc2cccc(S(=O)(=O)N3CCN(c4ccccc4F)CC3)c2n1 | inactive
12 | COc1ccccc1-c1nc(N2CCN(C)CC2)c2ccccc2n1 | inactive
13 | CCOc1cc(NC(=O)c2ccco2)c(OCC)cc1NC(=O)COc1ccccc1 | 85 nM (active)
14 | Cc1ccc(S(=O)(=O)N2CCC(C(=O)OCC(=O)N3CC(=O)Nc4ccccc43)CC2)cc1 | inactive
15 | COc1cc(-c2nn3c(-c4cccc(C)c4)nnc3s2)cc(OC)c1OC | 1900 nM (active)
16 | Cc1ccsc1CNn1cnnc1SCc1ccccc1F | inactive
17 | COc1ccc(Cc2nnnn2CC(=O)O)cc1 | inactive
18 | COc1cccc(N2C(=O)CC(N3CCN(S(=O)(=O)c4ccccc4)CC3)C2=O)c1 (stereo not given) | inactive
19 | CCc1nnc(NS(=O)(=O)c2ccc(NS(=O)(=O)c3ccccc3)cc2)s1 | inactive
20 | Cc1nn(-c2ccccc2)c2c1C(=O)NC(=O)C(C)(C)C2 | inactive
21 | NCC(=O)[C@@H](O)[C@H](O)[C@H](O)CO | inactive
22 | O=C(NCC(F)(F)F)Nc1nnc(C(F)(F)F)s1 | inactive
23 | O=C(Nc1cccc(F)c1)N1CC2(CCN(C(=O)c3cnccn3)CC2)C1 | inactive
24 | C#CCN1C(=O)C(O)(CC(=O)c2cc(OC)ccc2OC)c2ccccc21 (stereo not given) | 13 nM (active)
25 | O=C(CC1NCCNC1=O)Nc1ccc(Oc2ccccc2)cc1 (stereo not given) | inactive
26 | Cc1ccc(S(=O)(=O)NCCN2CCOCC2)cc1C | inactive
27 | CCOC(=O)c1c(NC(=O)c2cccs2)sc(C)c1C | 190 nM (active)
28 | COCCn1c(-c2ccc(OC)c(OC)c2)nc2ccccc21 | inactive

Row | SMILES | max dye-equivalent concentration
29 | CCCCOC(=O)NCN1C(=O)C2C3C=CC(C3)C2C1=O (stereo not given) | inactive
30 | CCCCNC(=O)c1ccccc1NC(=O)c1ccccc1N(C)S(C)(=O)=O | inactive
31 | COC(=O)N1CCC[C@@]2(CCN(C(=O)NC(C)C)C2)C1 | inactive
32 | Cc1cc(C)c2c(c1)c(C)cc1nnc(SCC(=O)NCc3ccco3)n12 | inactive
33 | CCCCn1c(SCC(=O)NCCc2ccc(OC)c(OC)c2)nc2c1c(=O)n(C)c(=O)n2C | inactive
34 | CC(C)NC(=O)N1CC[C@@]2(CCCN(C(=O)c3cccc(F)c3)C2)C1 | inactive
35 | Cn1c2ccccc2c2c(C(=O)N3CCN(c4ccc(F)cc4)CC3)cn(C3CCCC3)c(=O)c21 | 16 nM (active)
36 | CSc1ccc(S(=O)(=O)NCc2ccc(Cl)cc2)cc1 | inactive
37 | Cc1cc(C(=O)NCCCc2ccccc2)no1 | inactive
38 | O=C(Cc1c(F)cccc1Cl)N1CCN(C(=O)c2ccco2)CC1 | inactive
39 | O=C(CNCCO)NC12CC3CC(CC(C3)C1)C2 | inactive
40 | O=C(Nc1cnn(Cc2ccc(Cl)cc2)c1)C1CCCC1 | inactive
41 | COCCNC(=O)C(c1ccc(C)o1)N(Cc1ccccc1)C(=O)Cn1nnc2ccccc21 (stereo not given) | inactive
42 | Cc1ccc(-n2c(N)c(C(=O)N3CCOCC3)sc2=S)c(C)c1 | inactive
43 | O=C(NCc1ccco1)c1cnn2c(C(F)(F)F)cc(-c3ccco3)nc12 | 260 nM (active)
44 | COc1ccc(-c2nnc(SCC(=O)c3cccs3)o2)c(OC)c1 | inactive
45 | Cc1ccccc1S(=O)(=O)Cc1ccc(C(=O)NCCN2CCCCC2C)o1 (stereo not given) | inactive
46 | Cc1ccc(S(=O)(=O)NCc2nc3ccccc3c(=O)n2N)cc1 | inactive
47 | Cc1ccc2c(NC(=O)C3CC3)cccc2n1 | inactive
48 | NCCNCC1CCNCC1 | inactive
49 | COc1ccc(-c2nc(-c3ccccc3)no2)c(OC)c1 | inactive
50 | CC1(C)Cc2c(sc3nc4n(c(=N)c23)CCCCC4)CO1 | inactive
51 | CCCCn1c(SCC(=O)NCC2CCCO2)nc2ccc(N3CCOCC3)cc2c1=O (stereo not given) | 62 nM (active)
52 | CCCCCN(C(=O)NC(=O)Nc1ccccc1C)S(C)(=O)=O | inactive
53 | c1ccc2c(CNn3cnnc3)cccc2c1 | inactive
54 | CCOC(=O)c1sc(N(Cc2ccccc2)C(=O)CN2C(=O)CN(C)C2=O)nc1C | inactive
55 | COc1ccccc1CNc1cc(-c2ccccc2CN(C)C)ncn1 | inactive
